Experimental data as given in article PMC7862700, “An all-to-all approach to the identification of sequence-specific readers for epigenetic DNA modifications on cytosine”.

Assays:
Test in all cases: DAPPL (digital affinity profiling via proximity ligation, sequencing); 10 mM Tris-HCl pH 7.5, 50 mM NaCl, 1 mM DTT, 4% glycerol, room temperature, 30 min; GST-TFs on glutathione beads, 16-mer random dsDNA library, 0.1% formaldehyde crosslink after washing; high values mean tight binding
FLI1 = molecular target: T1, FLI1 (Homo sapiens, UniProt Q01543 1-452); details: protein: recombinant; tags: N-terminal GST; dsDNA, one strand shown
T1 sequence: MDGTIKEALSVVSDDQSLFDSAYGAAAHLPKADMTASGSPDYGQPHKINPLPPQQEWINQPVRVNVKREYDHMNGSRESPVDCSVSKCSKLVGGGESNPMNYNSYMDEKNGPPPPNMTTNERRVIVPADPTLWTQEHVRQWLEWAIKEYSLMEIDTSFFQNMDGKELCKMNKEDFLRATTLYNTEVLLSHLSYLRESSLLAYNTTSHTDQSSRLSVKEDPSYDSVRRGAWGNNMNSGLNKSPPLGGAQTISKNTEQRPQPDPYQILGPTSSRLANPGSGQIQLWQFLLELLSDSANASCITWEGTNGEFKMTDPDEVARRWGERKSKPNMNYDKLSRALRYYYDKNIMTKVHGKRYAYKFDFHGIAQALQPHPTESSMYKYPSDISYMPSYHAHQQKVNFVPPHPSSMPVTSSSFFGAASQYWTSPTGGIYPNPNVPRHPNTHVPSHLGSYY
Method in brief: (§1)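 Human transcription factors fused to GST were expressed in yeast, captured on glutathione beads, given DNA barcodes and pooled with a GST-only negative control. Pools were incubated with 200 nmole of a 16-mer random double-stranded DNA library in Tris/NaCl/DTT/glycerol buffer at room temperature for 30 min. They were then washed, crosslinked with 0.1% formaldehyde, proximity-ligated (BsaI/T4 ligase, 1 h, 37 °C), PCR-amplified and sequenced on an Illumina NextSeq500. Binding signal is each 6-mer's read frequency for a factor divided by its frequency for the GST control.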

ELK1 = molecular target: T2, ELK1 (Homo sapiens, UniProt P19419 1-428); details: protein: recombinant; tags: N-terminal GST; dsDNA, one strand shown
T2 sequence: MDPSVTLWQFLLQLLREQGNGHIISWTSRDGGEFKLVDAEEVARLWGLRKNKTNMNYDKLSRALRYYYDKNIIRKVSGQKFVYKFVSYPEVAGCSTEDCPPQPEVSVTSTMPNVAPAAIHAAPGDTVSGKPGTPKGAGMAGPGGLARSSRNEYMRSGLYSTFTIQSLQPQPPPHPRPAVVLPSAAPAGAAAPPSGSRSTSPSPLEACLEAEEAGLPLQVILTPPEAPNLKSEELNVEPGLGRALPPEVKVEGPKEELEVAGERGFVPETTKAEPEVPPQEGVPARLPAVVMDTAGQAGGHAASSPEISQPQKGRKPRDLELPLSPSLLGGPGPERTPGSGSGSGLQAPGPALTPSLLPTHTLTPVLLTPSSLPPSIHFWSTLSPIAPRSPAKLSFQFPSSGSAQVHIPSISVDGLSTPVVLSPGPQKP
Method in brief: as §1

GABPA = molecular target: T3, GABPA (Homo sapiens, UniProt Q06546 1-454); details: protein: recombinant; tags: N-terminal GST; dsDNA, one strand shown
T3 sequence: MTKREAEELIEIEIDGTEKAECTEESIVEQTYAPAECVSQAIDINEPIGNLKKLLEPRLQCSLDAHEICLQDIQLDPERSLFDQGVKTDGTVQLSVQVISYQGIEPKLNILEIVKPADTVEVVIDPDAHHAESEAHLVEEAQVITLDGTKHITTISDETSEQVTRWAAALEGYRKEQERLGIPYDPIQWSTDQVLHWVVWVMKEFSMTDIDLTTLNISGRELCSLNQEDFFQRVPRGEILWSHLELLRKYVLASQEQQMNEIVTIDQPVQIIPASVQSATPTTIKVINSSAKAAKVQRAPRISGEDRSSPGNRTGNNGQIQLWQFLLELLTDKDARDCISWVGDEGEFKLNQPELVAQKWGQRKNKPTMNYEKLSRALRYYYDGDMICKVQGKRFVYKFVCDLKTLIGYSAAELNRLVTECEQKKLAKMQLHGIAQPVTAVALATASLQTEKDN
Method in brief: as §1

ERG = molecular target: T4, ERG (Homo sapiens, UniProt P11308 1-479); details: protein: recombinant; tags: N-terminal GST; dsDNA, one strand shown
T4 sequence: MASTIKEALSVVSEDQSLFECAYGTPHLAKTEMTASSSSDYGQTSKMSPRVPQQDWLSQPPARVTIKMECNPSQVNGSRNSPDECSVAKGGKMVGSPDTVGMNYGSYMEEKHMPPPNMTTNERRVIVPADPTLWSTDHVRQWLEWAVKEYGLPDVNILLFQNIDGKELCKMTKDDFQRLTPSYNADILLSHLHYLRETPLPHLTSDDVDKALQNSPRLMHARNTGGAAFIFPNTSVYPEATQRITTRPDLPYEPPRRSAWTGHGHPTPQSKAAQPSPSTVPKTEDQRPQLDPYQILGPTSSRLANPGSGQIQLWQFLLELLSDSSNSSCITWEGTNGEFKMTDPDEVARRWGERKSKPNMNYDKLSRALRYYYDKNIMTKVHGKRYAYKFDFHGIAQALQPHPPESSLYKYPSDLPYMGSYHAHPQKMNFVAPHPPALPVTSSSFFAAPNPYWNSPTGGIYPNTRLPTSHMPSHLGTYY
Method in brief: as §1

ELF1 = ELF1 (Homo sapiens, UniProt P32519 1-619); details: protein: recombinant; tags: N-terminal GST; dsDNA, one strand shown
Method in brief: as §1

EHF = molecular target: T5, EHF (Homo sapiens, UniProt Q9NZC4 1-300); details: protein: recombinant; tags: N-terminal GST; dsDNA, one strand shown
T5 sequence: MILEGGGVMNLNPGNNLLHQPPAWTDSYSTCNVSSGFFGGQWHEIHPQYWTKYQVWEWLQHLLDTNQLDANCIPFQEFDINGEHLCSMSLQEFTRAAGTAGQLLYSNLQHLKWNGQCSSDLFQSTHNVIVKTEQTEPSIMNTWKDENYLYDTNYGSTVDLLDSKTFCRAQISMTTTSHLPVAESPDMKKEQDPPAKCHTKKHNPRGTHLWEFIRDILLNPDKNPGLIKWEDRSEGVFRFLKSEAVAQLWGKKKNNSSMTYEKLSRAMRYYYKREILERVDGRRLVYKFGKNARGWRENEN
Method in brief: as §1

SPI1 = SPI1 (Homo sapiens, UniProt P17947 1-270); details: protein: recombinant; tags: N-terminal GST; dsDNA, one strand shown
Method in brief: as §1

SPIB = SPIB (Homo sapiens, UniProt Q01892 1-262); details: protein: recombinant; tags: N-terminal GST; dsDNA, one strand shown
Method in brief: as §1

ELK3 = molecular target: T6, ELK3 (Homo sapiens, UniProt P41970 1-407); details: protein: recombinant; tags: N-terminal GST; dsDNA, one strand shown
T6 sequence: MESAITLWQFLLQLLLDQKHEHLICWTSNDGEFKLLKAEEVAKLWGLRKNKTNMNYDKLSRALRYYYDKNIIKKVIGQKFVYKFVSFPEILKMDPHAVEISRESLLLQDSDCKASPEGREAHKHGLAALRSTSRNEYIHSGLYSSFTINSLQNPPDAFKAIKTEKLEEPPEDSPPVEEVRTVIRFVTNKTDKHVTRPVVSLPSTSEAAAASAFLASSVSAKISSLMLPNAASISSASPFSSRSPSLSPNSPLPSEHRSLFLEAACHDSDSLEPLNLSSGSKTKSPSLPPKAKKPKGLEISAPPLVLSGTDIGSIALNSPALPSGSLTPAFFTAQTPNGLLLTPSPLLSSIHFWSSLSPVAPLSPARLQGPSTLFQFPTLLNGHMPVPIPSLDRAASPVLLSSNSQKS
Method in brief: as §1

FEV = molecular target: T7, FEV (Homo sapiens, UniProt Q99581 1-238); details: protein: recombinant; tags: N-terminal GST; dsDNA, one strand shown
T7 sequence: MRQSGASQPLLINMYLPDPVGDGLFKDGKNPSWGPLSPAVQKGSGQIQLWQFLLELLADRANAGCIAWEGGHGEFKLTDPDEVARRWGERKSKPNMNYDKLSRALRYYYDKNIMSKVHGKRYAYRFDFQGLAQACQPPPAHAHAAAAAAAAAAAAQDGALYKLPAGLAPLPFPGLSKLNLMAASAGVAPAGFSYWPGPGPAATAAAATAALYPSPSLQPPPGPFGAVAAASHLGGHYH
Method in brief: as §1

ETV5 = ETV5 (Homo sapiens, UniProt P41161 1-510); details: protein: recombinant; tags: N-terminal GST; dsDNA, one strand shown
Method in brief: as §1

HSF1 = HSF1 (Homo sapiens, UniProt Q00613 1-529); details: protein: recombinant; tags: N-terminal GST; chain copies: 3; dsDNA, one strand shown
Method in brief: as §1

SPIC = molecular target: T8, SPIC (Homo sapiens, UniProt Q8N5J4 1-248); details: protein: recombinant; tags: N-terminal GST; dsDNA, one strand shown
T8 sequence: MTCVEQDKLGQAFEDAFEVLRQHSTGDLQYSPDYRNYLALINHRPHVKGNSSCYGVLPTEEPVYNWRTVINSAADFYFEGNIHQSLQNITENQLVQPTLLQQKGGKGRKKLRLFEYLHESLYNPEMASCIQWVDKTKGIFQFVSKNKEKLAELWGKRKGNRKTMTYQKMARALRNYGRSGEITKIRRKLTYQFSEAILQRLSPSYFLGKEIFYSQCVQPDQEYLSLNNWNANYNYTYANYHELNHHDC
Method in brief: as §1

ELF4 = ELF4 (Homo sapiens, UniProt Q99607 1-663); details: protein: recombinant; tags: N-terminal GST; dsDNA, one strand shown
Method in brief: as §1

ELK4 = molecular target: T9, ELK4 (Homo sapiens, UniProt P28324-2 1-405); details: protein: recombinant; tags: N-terminal GST; dsDNA, one strand shown
T9 sequence: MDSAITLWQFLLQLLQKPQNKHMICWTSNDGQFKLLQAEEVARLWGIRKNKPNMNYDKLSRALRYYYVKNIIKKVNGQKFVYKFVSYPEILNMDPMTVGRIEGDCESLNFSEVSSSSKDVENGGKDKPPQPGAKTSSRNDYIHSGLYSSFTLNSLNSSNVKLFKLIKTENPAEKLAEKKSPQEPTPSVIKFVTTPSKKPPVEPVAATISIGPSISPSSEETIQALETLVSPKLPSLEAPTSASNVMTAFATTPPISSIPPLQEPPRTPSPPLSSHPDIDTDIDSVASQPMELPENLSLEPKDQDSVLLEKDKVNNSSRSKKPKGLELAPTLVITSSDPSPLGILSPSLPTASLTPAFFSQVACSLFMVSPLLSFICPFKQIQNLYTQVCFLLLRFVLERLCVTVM
Method in brief: as §1

ETV2 = molecular target: T10, ETV2 (Homo sapiens, UniProt O00321 1-342); details: protein: recombinant; tags: N-terminal GST; dsDNA, one strand shown
T10 sequence: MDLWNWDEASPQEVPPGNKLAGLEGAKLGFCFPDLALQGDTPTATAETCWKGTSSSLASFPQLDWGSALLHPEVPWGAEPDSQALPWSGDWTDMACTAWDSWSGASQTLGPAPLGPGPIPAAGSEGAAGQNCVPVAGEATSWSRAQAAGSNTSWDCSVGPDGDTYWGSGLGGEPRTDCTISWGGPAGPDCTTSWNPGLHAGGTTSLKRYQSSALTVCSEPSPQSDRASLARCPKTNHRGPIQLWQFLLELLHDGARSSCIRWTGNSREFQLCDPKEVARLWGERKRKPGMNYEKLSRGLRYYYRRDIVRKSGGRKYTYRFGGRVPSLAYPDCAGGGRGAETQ
Method in brief: as §1

ELF3 = molecular target: T11, ELF3 (Homo sapiens, UniProt P78545 1-371); details: protein: recombinant; tags: N-terminal GST; dsDNA, one strand shown
T11 sequence: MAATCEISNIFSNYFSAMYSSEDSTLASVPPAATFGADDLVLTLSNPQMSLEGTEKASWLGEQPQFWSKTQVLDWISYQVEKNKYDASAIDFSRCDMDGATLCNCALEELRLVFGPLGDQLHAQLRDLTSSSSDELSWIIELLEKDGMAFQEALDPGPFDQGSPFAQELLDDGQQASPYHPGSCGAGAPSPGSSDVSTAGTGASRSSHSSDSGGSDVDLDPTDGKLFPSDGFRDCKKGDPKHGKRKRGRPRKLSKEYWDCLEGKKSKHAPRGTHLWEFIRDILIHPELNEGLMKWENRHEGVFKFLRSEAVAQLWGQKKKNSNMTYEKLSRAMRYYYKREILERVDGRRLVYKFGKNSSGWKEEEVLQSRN
Method in brief: as §1

CRX = CRX (Homo sapiens, UniProt O43186 1-299); details: protein: recombinant; tags: N-terminal GST; dsDNA, one strand shown
Method in brief: as §1

ETV1 = ETV1 (Homo sapiens, UniProt P50549 1-477); details: protein: recombinant; tags: N-terminal GST; dsDNA, one strand shown
Method in brief: as §1

Chain of ELF4 (Q99607 whole entry): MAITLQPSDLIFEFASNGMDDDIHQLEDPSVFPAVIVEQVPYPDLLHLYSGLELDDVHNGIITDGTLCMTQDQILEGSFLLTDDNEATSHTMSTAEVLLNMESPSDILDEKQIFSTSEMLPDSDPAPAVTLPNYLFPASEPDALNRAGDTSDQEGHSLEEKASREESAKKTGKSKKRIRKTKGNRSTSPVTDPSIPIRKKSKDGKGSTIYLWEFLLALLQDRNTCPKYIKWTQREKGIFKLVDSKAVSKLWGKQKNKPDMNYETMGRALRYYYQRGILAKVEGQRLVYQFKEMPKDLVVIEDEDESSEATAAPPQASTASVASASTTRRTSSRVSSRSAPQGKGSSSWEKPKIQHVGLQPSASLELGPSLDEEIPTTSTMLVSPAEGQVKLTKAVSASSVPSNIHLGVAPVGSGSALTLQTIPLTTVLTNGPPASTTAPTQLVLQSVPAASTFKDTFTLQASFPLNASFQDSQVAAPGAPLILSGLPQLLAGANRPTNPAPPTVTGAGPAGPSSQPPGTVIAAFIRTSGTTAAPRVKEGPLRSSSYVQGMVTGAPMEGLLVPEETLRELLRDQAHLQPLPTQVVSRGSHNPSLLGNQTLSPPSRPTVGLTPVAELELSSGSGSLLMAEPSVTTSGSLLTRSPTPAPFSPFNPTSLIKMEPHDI
Chain of CRX (O43186 whole entry): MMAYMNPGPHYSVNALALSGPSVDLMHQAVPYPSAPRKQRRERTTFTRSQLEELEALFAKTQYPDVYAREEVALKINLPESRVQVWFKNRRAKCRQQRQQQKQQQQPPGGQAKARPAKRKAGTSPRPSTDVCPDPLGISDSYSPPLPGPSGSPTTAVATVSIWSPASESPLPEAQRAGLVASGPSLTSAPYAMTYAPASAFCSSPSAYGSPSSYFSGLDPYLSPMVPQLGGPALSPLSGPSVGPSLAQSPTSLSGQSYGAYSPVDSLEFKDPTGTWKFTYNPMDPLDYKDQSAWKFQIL
Chain of SPIB (Q01892 whole entry): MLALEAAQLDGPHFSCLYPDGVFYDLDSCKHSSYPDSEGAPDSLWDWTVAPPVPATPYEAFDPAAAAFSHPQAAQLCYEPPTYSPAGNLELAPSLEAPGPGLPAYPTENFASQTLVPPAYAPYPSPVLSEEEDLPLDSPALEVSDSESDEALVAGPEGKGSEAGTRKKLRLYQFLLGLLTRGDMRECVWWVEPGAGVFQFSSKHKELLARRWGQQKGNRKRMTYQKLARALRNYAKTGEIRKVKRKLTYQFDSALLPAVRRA
Chain of ELF1 (P32519 whole entry): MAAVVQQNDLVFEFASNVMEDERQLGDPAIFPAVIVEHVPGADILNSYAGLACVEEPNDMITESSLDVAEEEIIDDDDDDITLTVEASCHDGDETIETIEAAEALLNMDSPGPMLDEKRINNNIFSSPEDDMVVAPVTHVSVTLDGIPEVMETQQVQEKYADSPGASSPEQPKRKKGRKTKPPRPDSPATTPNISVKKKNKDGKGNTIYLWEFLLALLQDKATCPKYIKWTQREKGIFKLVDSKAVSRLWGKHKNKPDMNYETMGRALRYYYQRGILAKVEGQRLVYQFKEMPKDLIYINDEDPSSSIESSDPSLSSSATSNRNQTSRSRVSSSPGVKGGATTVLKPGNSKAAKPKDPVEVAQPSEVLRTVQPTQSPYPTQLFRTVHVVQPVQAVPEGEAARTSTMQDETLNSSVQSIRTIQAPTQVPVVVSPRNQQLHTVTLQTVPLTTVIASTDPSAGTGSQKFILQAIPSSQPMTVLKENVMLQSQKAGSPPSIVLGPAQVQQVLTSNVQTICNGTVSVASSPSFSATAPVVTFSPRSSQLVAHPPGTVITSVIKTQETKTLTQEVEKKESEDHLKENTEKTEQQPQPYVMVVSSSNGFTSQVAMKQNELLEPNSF
Chain of ETV5 (P41161 whole entry): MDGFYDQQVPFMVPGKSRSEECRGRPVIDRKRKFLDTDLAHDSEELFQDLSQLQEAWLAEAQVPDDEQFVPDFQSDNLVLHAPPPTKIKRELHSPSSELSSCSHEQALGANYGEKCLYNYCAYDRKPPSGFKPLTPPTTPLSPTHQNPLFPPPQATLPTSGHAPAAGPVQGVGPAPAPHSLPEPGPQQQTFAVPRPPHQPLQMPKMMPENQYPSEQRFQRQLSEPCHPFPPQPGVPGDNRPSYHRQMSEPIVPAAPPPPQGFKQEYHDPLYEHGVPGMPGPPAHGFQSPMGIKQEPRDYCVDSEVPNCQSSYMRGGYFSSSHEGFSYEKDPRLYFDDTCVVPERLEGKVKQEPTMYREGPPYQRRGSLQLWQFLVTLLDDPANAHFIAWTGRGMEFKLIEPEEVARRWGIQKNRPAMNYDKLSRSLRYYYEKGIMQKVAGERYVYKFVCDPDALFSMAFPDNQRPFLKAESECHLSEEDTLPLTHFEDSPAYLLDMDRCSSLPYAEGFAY
Chain of ETV1 (P50549 whole entry): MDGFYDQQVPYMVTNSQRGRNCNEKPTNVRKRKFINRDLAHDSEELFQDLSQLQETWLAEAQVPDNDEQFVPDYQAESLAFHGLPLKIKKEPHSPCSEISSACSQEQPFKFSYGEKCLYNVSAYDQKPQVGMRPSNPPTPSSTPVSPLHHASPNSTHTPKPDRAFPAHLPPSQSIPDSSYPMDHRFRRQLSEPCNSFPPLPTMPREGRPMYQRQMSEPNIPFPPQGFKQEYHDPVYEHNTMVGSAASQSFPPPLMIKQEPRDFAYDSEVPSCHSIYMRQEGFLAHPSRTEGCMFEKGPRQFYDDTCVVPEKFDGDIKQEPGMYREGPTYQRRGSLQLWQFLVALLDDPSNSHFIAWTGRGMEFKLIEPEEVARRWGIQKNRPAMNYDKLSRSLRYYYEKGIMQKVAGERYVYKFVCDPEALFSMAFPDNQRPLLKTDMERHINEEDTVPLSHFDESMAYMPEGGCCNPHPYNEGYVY
Chain of HSF1 (Q00613 whole entry): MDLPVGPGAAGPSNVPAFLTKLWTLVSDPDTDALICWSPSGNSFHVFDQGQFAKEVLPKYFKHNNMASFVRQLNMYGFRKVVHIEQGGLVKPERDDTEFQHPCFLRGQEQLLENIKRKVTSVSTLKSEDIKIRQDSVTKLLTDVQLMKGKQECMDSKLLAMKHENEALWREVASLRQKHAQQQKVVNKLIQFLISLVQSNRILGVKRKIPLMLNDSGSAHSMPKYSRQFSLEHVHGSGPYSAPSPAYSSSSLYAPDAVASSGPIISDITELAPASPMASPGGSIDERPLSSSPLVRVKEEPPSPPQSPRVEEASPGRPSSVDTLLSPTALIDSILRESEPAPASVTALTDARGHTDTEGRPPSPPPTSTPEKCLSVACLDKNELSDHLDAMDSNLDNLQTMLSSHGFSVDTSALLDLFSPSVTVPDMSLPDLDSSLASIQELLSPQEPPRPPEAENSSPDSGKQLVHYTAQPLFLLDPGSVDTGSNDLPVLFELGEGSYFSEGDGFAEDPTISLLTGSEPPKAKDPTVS

CCGACC
binding signal (FLI1): 1.66 fold enrichment (6-mer frequency, TF over GST control) | binding signal (ELK1): 1.59 fold enrichment (6-mer frequency, TF over GST control) | binding signal (GABPA): 1.65 fold enrichment (6-mer frequency, TF over GST control) | binding signal (ERG): 1.55 fold enrichment (6-mer frequency, TF over GST control) | binding signal (ELF1): 1.47 fold enrichment (6-mer frequency, TF over GST control) | binding signal (EHF): 1.44 fold enrichment (6-mer frequency, TF over GST control) | binding signal (SPI1): 1.42 fold enrichment (6-mer frequency, TF over GST control) | binding signal (SPIB): 1.57 fold enrichment (6-mer frequency, TF over GST control) | binding signal (ELK3): 1.8 fold enrichment (6-mer frequency, TF over GST control) | binding signal (FEV): 1.71 fold enrichment (6-mer frequency, TF over GST control) | binding signal (ETV5): 1.5 fold enrichment (6-mer frequency, TF over GST control) | binding signal (HSF1): 1.14 fold enrichment (6-mer frequency, TF over GST control) | binding signal (SPIC): 1.45 fold enrichment (6-mer frequency, TF over GST control) | binding signal (ELF4): 1.54 fold enrichment (6-mer frequency, TF over GST control) | binding signal (ELK4): 1.61 fold enrichment (6-mer frequency, TF over GST control) | binding signal (ETV2): 1.46 fold enrichment (6-mer frequency, TF over GST control) | binding signal (ELF3): 1.63 fold enrichment (6-mer frequency, TF over GST control) | binding signal (CRX): 1.13 fold enrichment (6-mer frequency, TF over GST control) | binding signal (ETV1): 1.53 fold enrichment (6-mer frequency, TF over GST control)
